This note sets out measurements from PubChem BioAssay (NCATS).

Structures are written as SMILES. Inconclusive results are not listed. Unmarked numbers belong to inactive results. Calls of active or inactive are those of the source. Unless noted, calls come from the whole dose curve; as a rule, active = well fitted curve in the direction sought with a large enough effect; inconclusive = small, poorly fitted or top-dose-only effect, or another doubt; inactive = no such curve, though single readings can be large; an effect the other way counts as inactive or inconclusive. Where a SMILES comes first, the peptide text is derived from it. [ ]: non-standard residue; d: D form. Ala(indol-2-yl) = N[C@@H](Cc1cc2ccccc2[nH]1)C(=O)O; Aib = CC(C)(N)C(=O)O

Experiment [1] in a line: Primary qHTS for inhibitors of nuclear receptor binding SET domain protein 2 (NSD2) in an RCH-ACV wild type WT cells (2C) (AID 1645877). For activity change, negative = cell killing: % is set by controls: 0 for no effect and ±100 for the full control effect. Note: nearly all actives have a fitted effect of over 70% in size. Note: potency is the fitted concentration of half-maximal effect.
Experiment [2] can be described thus: Primary redox qHTS assay for identification of artifact compounds. (AID 1845223).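 Note: 0% = DMSO and 100% = reference compound.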 The method, boiled down:
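Amplex Red (25 uM) and HRP (250 mU/mL) in HBSS, with compounds for 15 min, then 250 uM DTT for 30 min, room temperature, dark. Fluorescence 525/598 nm read; normalized to DMSO and 10 uM DA3003; Hill fit.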

The next experiment relates to KB-3-1. In words: Cytotoxic Profiling of Annotated Libraries Using Quantitative High-Throughput Screening (AID 1296008). For max response: % is set by controls: 0 for no effect and ±100 for the full control effect. Note: nearly all actives have a fitted effect of over 60% in size. Note: potency is the fitted concentration of half-maximal effect. The following applies: Five cell lines viability, CellTiter-Glo ATP luminescence, 48-72 h; max response: active compounds read low. The method, boiled down:
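Cells exposed to compounds for 48 or 72 hr at 37 degrees Celsius. Viability read as ATP-coupled luminescence with CellTiter-Glo after 10 min at room temperature.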
For orientation: Cellular ATP, detected with luciferase, serves as a proxy for viable cell number.

In a further experiment the test system is HeLa. In words: Primary qHTS to identify gynecologic anti-cancer compounds using libraries of approved drugs and bioactive compounds (AID 1345084). Note: nearly all actives have a fitted effect of over 55% in size. Note: potency is the fitted concentration of half-maximal effect. The following applies: Gynecologic cancer cell panel viability, ATPlite luminescence, 48 h; series mostly up to 57.5 µM. The method, boiled down:
(§1)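 Luminescence from the ATPlite ATP-monitoring reagent indicates viable cell number; lower signal means cytotoxicity. Cells received compound 16 h after seeding and were exposed for 48 h across five concentrations.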
For orientation: qHTS replaces the single test concentration by a dilution series.

Experiment [3] can be described thus: P-glycoprotein substrates identified in KB-8-5-11 adenocarcinoma cell line, qHTS therapeutic library screen (AID 1346987). For activity change, negative = cytotoxicity: % is set by controls: 0 for no effect and ±100 for the full control effect. Note: nearly all actives have a fitted effect of over 65% in size. Note: potency is the fitted concentration of half-maximal effect. The method, boiled down: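 KB-8-5-11: colchicine-selected sub-line of KB-3-1 over-expressing P-gp; assay medium lacked colchicine. 72 h drug exposure at 37 degree C, CellTiter-Glo.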
The subject of experiment [4] is Zika virus NS2B-NS3 protease (unlinked complex). In words: Primary screen GU Rhodamine qHTS for Zika virus inhibitors: Unlinked NS2B-NS3 protease assay (AID 1347159). For activity change, negative = inhibition: % is set by controls: 0 for no effect and ±100 for the full control effect. Note: nearly all actives have a fitted effect of over 60% in size. Note: potency is the fitted concentration of half-maximal effect. The method, boiled down: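 Compounds, tested up to 114 microM, were incubated for 15 minutes with 25 nM unlinked NS2B-NS3 protease at pH 8.0. Cleavage of 1.5 microM Rhodamine110 substrate was then followed by fluorescence for 15 minutes.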

The target of experiment [5] is Cytochrome P450 2C9 (Homo sapiens) (UniProt P11712). In words: Cytochrome P450 family 2 subfamily C member 9 (CYP2C9) small molecule antagonists: luciferase biochemical (cell-free) qHTS assay (AID 1645842; active = well fitted curve in the direction sought with a large enough effect in the repeat runs; an effect the other way counts as inactive or inconclusive; note: potency is the fitted concentration of half-maximal effect; nearly all actives have a fitted effect of over 55% in size). The method, boiled down: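 Luminescence, after 20 min with luciferin detection reagent, reflected CYP2C9 turnover during a 1 h NADPH-driven reaction at 37C. Enzyme-substrate mix contained 0.4% bovine serum albumin and was preincubated with compound 10 min at room temperature.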
Cytochrome P450 2C9 (Homo sapiens), sequence (P11712 whole entry, looked up): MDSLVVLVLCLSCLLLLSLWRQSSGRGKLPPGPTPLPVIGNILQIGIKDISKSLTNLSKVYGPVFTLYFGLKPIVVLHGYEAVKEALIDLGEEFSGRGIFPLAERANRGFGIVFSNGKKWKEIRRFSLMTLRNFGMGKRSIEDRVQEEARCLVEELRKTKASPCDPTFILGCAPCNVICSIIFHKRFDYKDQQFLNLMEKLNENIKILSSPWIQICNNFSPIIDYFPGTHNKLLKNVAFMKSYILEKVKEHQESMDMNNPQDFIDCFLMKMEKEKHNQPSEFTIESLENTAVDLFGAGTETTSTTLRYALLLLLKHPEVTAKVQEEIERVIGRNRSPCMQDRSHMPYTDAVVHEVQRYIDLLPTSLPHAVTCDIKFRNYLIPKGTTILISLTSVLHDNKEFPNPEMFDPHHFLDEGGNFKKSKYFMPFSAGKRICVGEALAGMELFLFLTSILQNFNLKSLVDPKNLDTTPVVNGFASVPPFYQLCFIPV

A further experiment concerns CAOV3. In words: Primary qHTS to identify gynecologic anti-cancer compounds using libraries of approved drugs and bioactive compounds (AID 1345084). Note: nearly all actives have a fitted effect of over 55% in size. Note: potency is the fitted concentration of half-maximal effect. To be noted: Gynecologic cancer cell panel viability, ATPlite luminescence, 48 h; series mostly up to 57.5 µM. The method, boiled down: as §1
A further experiment relates to JEG-3. The description is as above. The following applies: Gynecologic cancer cell panel viability, ATPlite luminescence, 48 h; series mostly up to 57.5 µM. The method, boiled down: as §1
Experiment [6] concerns the target Cytochrome P450 2D6 (Homo sapiens) (UniProt P10635). In words: Cytochrome P450 family 2 subfamily D member 6 (CYP2D6) small molecule antagonists: luciferase biochemical (cell-free) qHTS assay (AID 1645840; active = well fitted curve in the direction sought with a large enough effect in the repeat runs; an effect the other way counts as inactive or inconclusive). The method, boiled down:
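P450-Glo luminescent screen: recombinant CYP2D6 enzyme–proluciferin substrate mix preincubated with compound 10 min at room temperature, then NADPH regeneration added for 1 h at room temperature. Detection reagent added for 20 min; luciferin light read as relative luminescence units.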

The nature of experiment [7]: P-glycoprotein substrates identified in KB-3-1 adenocarcinoma cell line, qHTS therapeutic library screen (AID 1346986). Note: nearly all actives have a fitted effect of over 60% in size. The method, boiled down: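 Compounds were tested in dose-response against KB-3-1 and KB-8-5-11 cells at 37 degree C for 72 h, and viability was measured by luminescence. AC50 values came from curve fitting with class-based activity calls.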
The test system of a further experiment is SKOV3. In words: Primary qHTS to identify gynecologic anti-cancer compounds using libraries of approved drugs and bioactive compounds (AID 1345084). Note: nearly all actives have a fitted effect of over 55% in size. Note: potency is the fitted concentration of half-maximal effect. To be noted: Gynecologic cancer cell panel viability, ATPlite luminescence, 48 h; series mostly up to 57.5 µM. The method, boiled down: as §1

Cytochrome P450 2D6 (Homo sapiens), sequence (P10635 whole entry, looked up): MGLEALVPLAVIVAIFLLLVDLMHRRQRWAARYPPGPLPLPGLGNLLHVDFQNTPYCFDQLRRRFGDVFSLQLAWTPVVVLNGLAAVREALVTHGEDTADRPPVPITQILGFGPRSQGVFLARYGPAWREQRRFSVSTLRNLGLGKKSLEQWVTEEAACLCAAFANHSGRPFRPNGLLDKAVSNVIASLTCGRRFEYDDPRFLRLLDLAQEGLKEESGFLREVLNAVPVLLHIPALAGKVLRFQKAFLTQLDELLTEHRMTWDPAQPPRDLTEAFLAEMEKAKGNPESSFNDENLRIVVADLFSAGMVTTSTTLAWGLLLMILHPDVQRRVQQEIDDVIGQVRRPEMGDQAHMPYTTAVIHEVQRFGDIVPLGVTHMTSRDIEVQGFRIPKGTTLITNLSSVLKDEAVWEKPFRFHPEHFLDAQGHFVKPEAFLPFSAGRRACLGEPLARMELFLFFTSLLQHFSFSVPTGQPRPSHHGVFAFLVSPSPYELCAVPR

In the case of `C[C@@H]1C[C@@H](O)[C@]2(O)O[C@@H]3C[C@@]4(C=O)C(CC[C@@H]5C4CC[C@]4(C)[C@@](O)(C6=CC(=O)OC6)CC[C@]54O)C[C@H]3OC2O1` (stereo partly drawn), the Potency in experiment [1] is 1.12 µM (active); with KB-3-1, 2.24 µM (active); in the experiment with HeLa, 3.98 µM (active). The Potency result in experiment [2] is “inactive”.

Regarding `N#Cc1ccc([C@H]2CCCC[C@H]2O)cc1C(F)(F)F`, the Potency entry (in experiment [3]; in experiment [4]; in [1]; in experiment [2]; in the experiment with CAOV3; with HeLa) was “inactive” each time. Besides, in the experiment with JEG-3, the Potency entry was “inactive”. Moreover, in [5], the Potency is 26.8 µM (active). In addition, in the experiment with KB-3-1, the max response was -5.63%.

`CC[C@H](C)[C@H](NC(=O)[C@H]1CCCCN1C)C(=O)N(COC(=O)CC(C)C)[C@H](C[C@@H](OC(C)=O)c1nc(C(=O)N[C@@H](Cc2ccc(O)cc2)C[C@H](C)C(=O)O)cs1)C(C)C`: the Potency in experiment [3] is 0.0019 µM (active); in [1], 0.0003 µM (active); in the experiment on KB-3-1, 0.0008 µM (active). The activity change, negative = inhibition in experiment [4] was 9.2% [at 2.28 µM]. In the experiment on CAOV3, the activity change, negative = cytotoxicity is -2.04% [at 1.28 µM].

On to `CC1=C[C@H]2O[C@@H]3[C@H](O)[C@@H](O)[C@](C)([C@@]2(CO)C[C@@H]1O)[C@]31CO1`, for which the Potency in [3] is 2.06 µM (active); in the experiment with KB-3-1, 1.46 µM (active); with CAOV3 it was 11.2 µM (active); in the experiment with HeLa, 12.6 µM (active). Also, the Potency result in [4] and in experiment [2] was “inactive” throughout.

Take `O=C(OC[C@H]1O[C@@H](Oc2ccc(O)cc2CO)[C@H](O)[C@@H](O)[C@@H]1O)c1ccccc1`: the Potency result (in [2]; in the experiment with CAOV3; in the experiment with HeLa; in the experiment with JEG-3) was “inactive” throughout. In addition, the max response in the experiment with KB-3-1 is 4.17%.

Turning to `CNc1ccc2oc(C[C@H]3O[C@@]4(CC[C@H]3C)O[C@H](C(C)C(=O)c3ccc[nH]3)[C@H](C)C[C@H]4C)nc2c1C(=O)O` (stereo partly drawn), the Potency was 11.2 µM (active) in [4], 2.31 µM (active) in the experiment on KB-3-1 and 22.4 µM (active) in the experiment with CAOV3. The Potency entry in [6] was “inactive”.

For the compound `C[C@H](CCC(=O)O)C[C@H](C)C[C@H](C)C(=O)/C=C(\O)[C@H](C)C[C@H](C)C/C=C/[C@@H](C)[C@@H](O)[C@@H](C)[C@@H](O)C[C@@H]1CC[C@@](C)([C@H]2CC[C@@](C)([C@@H](C)O)O2)O1`, the figures for the Potency (in [1]; in the experiment on KB-3-1) were 4.47 µM (active) and 8.93 µM (active), respectively. Also, the Potency result (in experiment [2]; with CAOV3; in the experiment on HeLa; in the experiment with JEG-3) was “inactive” in each case.

On to `CC1=CC(=O)[C@@H](O)[C@]2(C)C3[C@@H](O)[C@@H]4OC(=O)[C@@H]([C@H]4C)[C@]3(C)C(=O)C[C@@H]12` (stereo partly drawn), for which the results for the Potency (in experiment [3]; in the experiment with KB-3-1) were 3.21 µM (active) and 4.53 µM (active), respectively. The Potency result (in [4]; in the experiment on CAOV3; in the experiment with HeLa; in the experiment on JEG-3) was “inactive” throughout.

With `C[C@]12CC[C@H](O)C[C@H]1CC[C@@H]1[C@@H]2[C@H](O)C(=O)[C@]2(C)[C@@H](c3ccc(=O)oc3)CC[C@]12O`, the Potency in experiment [3] was 0.0259 µM (active); in [1], 0.0515 µM (active); with KB-3-1, 0.0461 µM (active). Moreover, the Potency result in experiment [4] and in experiment [2] was “inactive” throughout.

As for `CC(C)(NC(=O)[C@@H](N)Cc1ccc(O)cc1)C(=O)N[C@@H](Cc1cc2ccccc2[nH]1)C(=O)N[C@@H](Cc1ccccc1)C(=O)O` (H-Y[Aib][Ala(indol-2-yl)]F-OH), the outcome in experiment [7] is “inactive [at 9.29 µM]”. Moreover, the activity change, negative = cytotoxicity in experiment [3] was 5.29% [at 9.29 µM]; with CAOV3 it was 2.52% [at 11.6 µM]; with HeLa, 14.3% [at 11.6 µM]; with JEG-3, -21.6% [at 11.6 µM]; in the experiment on SKOV3, -8.69% [at 11.6 µM]. Further, the activity change, negative = inhibition in experiment [4] is 11.5% [at 19.1 µM]. Besides, in [1], the activity change, negative = cell killing is -2.68% [at 9.23 µM]. Besides, the result in the experiment with KB-3-1 was inactive.

With `CC(=O)OC[C@]12C[C@H](OC(=O)CC(C)C)C(C)=C[C@H]1O[C@@H]1[C@H](O)[C@@H](O)[C@@]2(C)[C@]12CO2`, the Potency in experiment [3] was 0.112 µM (active); in experiment [1], 0.0178 µM (active); with KB-3-1 it was 0.0399 µM (active); in the experiment with HeLa it was 0.158 µM (active); in the experiment with JEG-3 it was 1.58 µM (active). For the same compound, the Potency entry in experiment [4] and in experiment [2] was “inactive” throughout.

As to `C[N@@+]1(CC2CC2)CC[C@]23c4c5ccc(O)c4O[C@H]2C(=O)CC[C@@]3(O)[C@H]1C5`, the Potency entry (in experiment [7]; in [4]; in experiment [2]; in the experiment on CAOV3; in the experiment on HeLa; in the experiment on JEG-3) was “inactive” each time. The compound was classed as inactive in the experiment with KB-3-1.
